# Compound activity deposited in PubChem BioAssay by The Scripps Research Institute Molecular Screening Center.
# PAFAH2 inh: inhibitors of human PAFAH2. AID 492956. recombinant PAFAH2, FP-rhodamine activity probe, fluorescence polarization. inhibition, % at 3.39 µM. Q99487. actives 0.99% (n = 340,000);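 active = inhibition above the mean over all tested compounds plus 3 SD, cut at about 30% in these data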;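 note: inhibitors block probe labeling of enzyme so polarization drops; 0% = enzyme with DMSO and 100% = wells lacking PAFAH2 protein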
# PP1 inh: blocks human PP1-alpha phosphatase, a PP5 counter-screen; P62136; purified PP1alpha, OMFP fluorescence; actives 0.9% (n = 320,000); inhibition, % at 6.7 µM;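 active = inhibition above the mean inhibition of all tested compounds plus 3 SD, computed separately for each screening campaign, cut at about 15% in these data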
# PAFAH1B3 FP inh: inhibitors of human PAFAH1B3; actives 0.28% (n = 340,000); inhibition, % at 3.39 µM; recombinant PAFAH1B3, FP-rhodamine probe, fluorescence polarization; Q15102; AID 492972;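 active = inhibition above the screen-wide average of all tested compounds plus 3 SD, cut at about 25% in these data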;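 note: 0% = enzyme with DMSO only and 100% = wells lacking PAFAH1B3 protein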
# Target sequence (Q15102 whole entry, looked up): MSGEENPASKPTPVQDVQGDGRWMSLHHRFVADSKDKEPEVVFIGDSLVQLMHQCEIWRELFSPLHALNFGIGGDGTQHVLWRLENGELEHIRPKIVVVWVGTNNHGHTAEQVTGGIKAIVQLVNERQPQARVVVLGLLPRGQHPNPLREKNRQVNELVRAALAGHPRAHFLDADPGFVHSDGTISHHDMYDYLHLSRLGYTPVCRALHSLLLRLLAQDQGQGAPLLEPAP
# PP5 primary: inhibitors of human protein phosphatase 5 (PP5) | P53041 | purified PP5c, OMFP substrate fluorescence | inhibition, % at 6.7 µM | actives 0.18% (n = 320,000);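 active = inhibition above the campaign's mean inhibition across all tested compounds plus 3 SD, cut at about 9.5% in these data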;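 note: 0% = DMSO only and 100% = 100 µM cantharidin control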
# PAFAH1B2 FP inh: inhibitors of human PAFAH1B2; P68402; recombinant PAFAH1B2, FP-rhodamine activity probe, fluorescence polarization; inhibition, % at 3.39 µM; actives 1.2% (n = 340,000);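 active = inhibition above the mean of all tested compounds plus 3 SD, cut at about 24% in these data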;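 note: 0% = enzyme with DMSO and 100% = wells lacking PAFAH1B2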
# pPAFAH inh: pPAFAH (human) enzyme inhibition. Q13093. recombinant pPAFAH, FP-rhodamine probe fluorescence polarization. inhibition, % at 3.39 µM. actives 1.5% (n = 330,000). AID 463082;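 active = inhibition above the mean inhibition across the screen plus 3 SD, cut at about 25% in these data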;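 note: inhibitors block binding of the rhodamine activity-based probe so polarization drops; 0% = enzyme with DMSO and 100% = wells lacking pPAFAH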
# Target sequence (Q13093 whole entry, looked up): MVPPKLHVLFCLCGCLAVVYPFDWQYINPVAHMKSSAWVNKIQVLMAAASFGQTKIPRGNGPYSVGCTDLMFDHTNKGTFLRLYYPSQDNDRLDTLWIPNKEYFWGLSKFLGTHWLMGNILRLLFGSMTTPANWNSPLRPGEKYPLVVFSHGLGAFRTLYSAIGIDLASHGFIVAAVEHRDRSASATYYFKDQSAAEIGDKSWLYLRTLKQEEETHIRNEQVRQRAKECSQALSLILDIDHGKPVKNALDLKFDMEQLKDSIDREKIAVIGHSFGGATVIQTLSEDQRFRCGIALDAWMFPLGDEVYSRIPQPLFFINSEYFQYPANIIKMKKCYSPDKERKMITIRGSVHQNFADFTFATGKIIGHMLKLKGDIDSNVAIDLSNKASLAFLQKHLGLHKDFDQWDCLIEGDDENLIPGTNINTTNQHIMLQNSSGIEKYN
# PAFAH2 confirm: confirmation of human PAFAH2 inhibitors | inhibition, % at 3.39 µM | recombinant PAFAH2, FP-rhodamine activity probe, fluorescence polarization | shares compounds with PAFAH2 inh | AID 493030 | actives 65% (n = 2,300);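 active = mean inhibition over three repeats above a set limit taken from the earlier primary screen, cut at about 30% in these data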;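 note: inhibitor blocks binding of rhodamine activity probe so polarization falls; 0% = enzyme with DMSO and 100% = wells lacking PAFAH2 protein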
# * = called active by the depositor; · = not tested or not shown. Compounds with a hit are over-represented: about 3.4% of the library has one in this group of screens.
SMILES,PAFAH2 inh,PP1 inh,PAFAH1B3 FP inh,PP5 primary,PAFAH1B2 FP inh,pPAFAH inh,PAFAH2 confirm
CC(=O)c1c(C)[nH]c(C(=O)OCC(=O)Nc2ccccc2Cl)c1C,32.9*,-1.3,10.1,-1.6,0.8,-4.2,20.0
COc1ccc(C(=O)COC(=O)/C=C/c2ccc(S(=O)(=O)Nc3cccc(S(N)(=O)=O)c3)cc2)cc1,31.7*,5.1,3.4,1.6,1.5,-1.9,19.1
CC1CC1C(=O)OCC(=O)NCc1ccc(Cl)cc1 (stereo not drawn),45.7*,2.1,0.6,3.0,6.0,6.6,22.9
O=[N+]([O-])c1cc(Cl)cc(/C=N/Nc2nc3ccccc3s2)c1O,65.0*,-2.1,18.0,1.7,4.9,12.7,46.0*
O=C(COC(=O)/C=C/c1ccccc1)NCc1cccs1,60.6*,-4.2,3.5,1.4,3.8,6.4,47.5*
CCOC(=O)N1CCN(CC(O)COc2c(OC)cccc2OC)CC1 (stereo not drawn),4.6,-3.9,2.6,3.7,-1.9,-2.2,·
Cc1nn(-c2ccccc2)c(C)c1/C=C/C(=O)OCC(=O)Nc1ncc(C(F)(F)F)cc1Cl,45.1*,-0.9,1.9,-0.1,-0.7,1.8,35.5*
Cc1ccc(S(=O)(=O)N(C)c2ccc(OC(=O)c3cccs3)cc2)cc1C,33.5*,2.9,11.0,0.5,0.5,11.6,25.3
COc1ccc(S(=O)(=O)N2CC(C(=O)O)Oc3ccc(Cl)cc32)cc1 (stereo not drawn),19.6,-0.4,7.6,-0.5,2.6,-2.7,·
N#CCC(=O)Nc1ccc(C(=O)OCC(=O)NC2CCCCCC2)cc1,83.1*,-1.9,3.8,0.8,2.6,6.1,84.0*
Cc1cccc(C(=O)OCC(=O)Nc2ccc3c(c2)OCCO3)c1,61.1*,-0.2,4.8,1.4,3.5,4.8,58.2*
O=C(COC(=O)c1ccc(Br)cc1)NCc1ccc(F)cc1,41.9*,-2.6,10.3,-2.9,-0.5,19.8,27.2
Cc1cnc(C(=O)Nc2nnc(SCc3c(Cl)cccc3Cl)s2)cn1,59.7*,14.1,12.6,2.3,0.6,-0.8,49.7*
CC/C(=N/OC(=O)c1cccc(C)c1)C(=O)c1cccs1,37.2*,-0.8,1.5,-1.2,2.5,5.3,26.6
Nc1cc(Cl)ccc1C(=O)OCC(=O)NC1CCCCC1,32.6*,-2.2,9.0,-1.7,-1.5,-2.5,30.8*
CCCCn1c(=O)[nH]c(=O)c2c1nc(-c1ccc(OC(F)F)c(OC)c1)n2C,0.4,-1.4,0.1,-0.7,3.1,-0.6,·
CC(=O)Nc1cccc2c1Cc1ccccc1-2,42.2*,2.0,2.0,-1.2,2.2,8.7,-1.7
O=C(Nc1ccc(Cl)c(S(=O)(=O)N2CCOCC2)c1)C1CCC1,2.4,7.0,5.8,0.7,4.3,2.4,·
O=C(COC(=O)/C=C/c1ccc(F)cc1)NCc1ccco1,47.0*,-1.9,3.0,1.6,2.2,12.1,28.7
OCCC1CN(Cc2c(F)cccc2Cl)CCN1C1CCCC1 (stereo not drawn),7.1,-2.6,3.6,-0.7,1.6,-0.3,·
COc1ccc(CC(=O)OCC(=O)Nc2ccc3c(c2)OCCO3)cc1OC,1.9,-0.9,5.6,-1.0,-2.3,4.3,·
CCOc1ccc(C(=O)OCC(=O)Nc2cccnc2Cl)cc1OCC,74.0*,·,2.3,·,1.6,7.7,57.8*
COc1ccc(Cn2c(O)c(C=Nc3ccc(OC)cc3)c3ccccc3c2=O)cc1,0.7,1.1,2.4,-4.2,-1.6,-1.0,·
COc1cccc(NC(=O)COC(=O)/C=C/c2c(C)nn(-c3ccccc3)c2C)c1,78.3*,-3.2,-2.6,6.3,-8.6,2.4,80.3*
COc1ccc([C@H]2C(C(=O)O)=C[C@@H](C(C)(C)C)N2S(=O)(=O)c2ccccc2)cc1,5.0,·,1.4,·,9.1,-2.0,·
SMILES,PAFAH2 inh,PP1 inh,PAFAH1B3 FP inh,PP5 primary,PAFAH1B2 FP inh,pPAFAH inh,PAFAH2 confirm
O=C(Cn1[nH]c(=O)c2ccccc2c1=O)NCCN1C(=O)S/C(=C\c2ccccc2)C1=O,31.5*,·,3.8,·,2.1,9.2,4.3
Cc1cc(Nc2ccccc2)nn1C(=O)c1ccccc1,6.3,-3.3,16.6,6.3,5.8,12.7,·
COc1ccc2[nH]c3c(c2c1)CCN1C(=O)C(CC(=O)NCc2ccco2)C[C@H](C(=O)N2CCOCC2)[C@@]31CCC1CCCC1 (stereo partly drawn),-2.1,·,5.6,·,5.6,8.2,·
O=C(COC(=O)c1c2c(nc3ccccc13)/C(=C/c1ccco1)CC2)NC1CCCC1,35.9*,·,18.0,·,3.9,·,7.4
O=C(COC(=O)c1cccc(F)c1)Nc1ccc2c(c1)OCCO2,31.2*,-5.7,2.8,1.8,1.9,9.3,27.2
Cc1cc(C(=O)OCC(=O)NC(=O)NC(C)(C)C)c(C)o1,7.3,3.2,3.2,2.1,2.9,2.4,·
N#CCSc1nc2ccccc2c(=O)n1CCCC(=O)NCC1CCCO1 (stereo not drawn),1.5,-0.1,10.1,-1.2,0.4,-0.9,·
CC(=O)c1c(C)[nH]c(C(=O)OCC(=O)NCC(C)C)c1C,31.1*,-1.6,7.5,0.8,-2.1,-4.2,16.3
O=C(COC(=O)c1ccc(Br)cc1)NC1CCCC1,67.3*,-1.3,3.9,-2.1,-0.8,18.5,69.1*
O=C(N/N=C/c1ccccc1)c1ccc(CN2C(=O)c3cccc4cccc2c34)cc1,-11.0,7.4,0.8,1.3,-1.9,-10.7,·
Cc1ccc(/C=C/C(=O)OCC(=O)NCc2cccs2)o1,68.1*,·,4.6,·,1.9,9.4,53.3*
O=C(O)C1CCCCC1C(=O)NC(c1ccccc1)c1ccccc1 (stereo not drawn),-1.6,0.2,2.0,1.3,13.2,1.0,·
Cc1ccc(NC(=O)CN2CCC(C(=O)c3ccc4c(c3)OCCO4)CC2)cc1,4.8,-0.2,5.5,0.5,4.8,4.3,·
O=C(CCC(NC(=O)OCc1ccccc1)C(=O)OCC(=O)N1CCCCC1)OCC(=O)N1CCCCC1 (stereo not drawn),53.2*,-1.4,6.7,-0.1,5.5,3.1,47.8*
CCCSc1nc2cc(OC)c(OC)cc2c(=N)n1CCCN1CCOCC1,0.0,0.3,1.7,-2.1,2.4,2.2,·
CCn1c(SCC(=O)Nc2cccc(NC(=O)c3cccs3)c2)nnc1-c1ccncc1,2.6,5.5,1.4,-4.5,1.1,-1.6,·
O=C(OCc1ccccc1)c1ccc(NCc2cc(O)ccc2O)cc1,71.7*,·,14.4,·,2.0,·,56.7*
COC(=O)NNS(=O)(=O)c1ccc(C)cc1,-1.3,-3.3,7.3,-0.3,3.0,-2.0,·
